Among all 650,000 compounds or so, about 5,900 (0.91%) were called active. This is one part of a sample in which actives are shown more often than they occur. Rule as the data show it: active = inhibition above about 50%; inactive = the rest.

Microphthalmia-associated transcription factor (Homo sapiens), sequence (O75030 whole entry, looked up): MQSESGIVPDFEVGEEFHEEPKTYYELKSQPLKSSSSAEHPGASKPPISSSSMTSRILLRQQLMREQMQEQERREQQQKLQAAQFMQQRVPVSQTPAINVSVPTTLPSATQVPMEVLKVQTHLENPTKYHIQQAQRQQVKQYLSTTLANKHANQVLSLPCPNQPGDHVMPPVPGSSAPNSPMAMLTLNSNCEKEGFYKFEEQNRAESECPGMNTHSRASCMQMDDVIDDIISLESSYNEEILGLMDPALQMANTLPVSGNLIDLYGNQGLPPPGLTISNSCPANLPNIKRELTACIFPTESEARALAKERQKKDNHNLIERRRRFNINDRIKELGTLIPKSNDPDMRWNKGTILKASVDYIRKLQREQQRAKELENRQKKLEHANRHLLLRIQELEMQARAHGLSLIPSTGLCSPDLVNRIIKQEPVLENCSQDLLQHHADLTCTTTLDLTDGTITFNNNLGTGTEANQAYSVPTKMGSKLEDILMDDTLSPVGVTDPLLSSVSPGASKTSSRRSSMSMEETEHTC

The test addresses Microphthalmia-associated transcription factor (Homo sapiens) (UniProt O75030). Nature of the test: MITF inhibitors, primary screen, biochemical, AlphaScreen, human (AID 1259374).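 Also: 0% = vehicle wells with protein.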 Conditions: AlphaScreen MITF homodimerization, bead proximity signal; at 2.6 µM; stronger effect = higher value. A general note: In Alpha technology, singlet oxygen from a donor bead excites a nearby acceptor bead.
For `O=c1c2c(nc(SCc3ccccc3)n1-c1ccccc1)-c1ccccc1CC21CCCC1`, the inhibition (in general, the relative decrease from the control value, in per cent) was 7.99% (inactive).

In the case of `CSc1cccc(NC(=O)C2C3C=CC4(O3)C2C(=O)N(C2CCCC(C)C2C)C4C(=O)NC2CCCCC2)c1` (centres undefined), the inhibition is -2.61% (inactive).

For `CC(=O)c1ccc(N2CN=C3SCC(=O)N3C2)cc1`, the inhibition is 9.73% (inactive).

Regarding `O=C1Nc2c(Cl)cc(Cl)cc2/C1=N\N=C\c1ccc(O)c(O)c1O`, the inhibition is 80.2% (active).

As for `O=S(=O)(c1ccc(F)cc1)N1CCN(CCCc2ccccc2)CC1`, the inhibition is 43.8% (inactive).

`CCCC(=O)N=c1sc2cc(S(C)(=O)=O)ccc2n1C`: the inhibition is 19% (inactive).

Turning to `CCOC(=O)c1sc(NC(=O)C(C)Sc2nnc(CNC(=O)c3ccc(Cl)cc3Cl)n2C)c(C(=O)OCC)c1C` (centres undefined), the inhibition is -5.12% (inactive).

Turning to `CCN1CCN(CC(O)COc2cccc(C(=O)OC)c2)CC1` (centres undefined), the inhibition was 53.1% (active).

As for `Cc1nc(NC(=O)c2ccoc2C)sc1C`, the inhibition is 1.06% (inactive).

As for `COc1ccccc1N=Cc1cccc(O)c1O`, the inhibition is -5.98% (inactive).

On to `Oc1c(C(Nc2ccccn2)c2ccc(OC(F)F)cc2)ccc2cccnc12` (centres undefined), for which the inhibition was 12.2% (inactive).

For the compound `Fc1cccc(Cl)c1Cn1nnc(-c2ccncc2)n1`, the inhibition is 74% (active).

As for `CCCC(C(=O)O)N1C(=O)/C(=C/C=C/c2ccco2)SC1=S` (centres undefined), the inhibition was 63.6% (active).

For the compound `O=S(=O)(c1ccc(F)cc1)N1CCN(Cc2ccccc2F)CC1`, the inhibition was 3% (inactive).

On to `O=C(COc1ccc(Cl)cc1Cl)Nc1ccc(Br)cn1`, for which the inhibition is 9.36% (inactive).

For `COc1ccc(O)c(/C=N/NC(=O)c2ccc(NC(C)=O)cc2)c1`, the inhibition was 17.1% (inactive).

With `CC1C2Oc3ccccc3C1Oc1ccccc12` (centres undefined), the inhibition was 4.85% (inactive).

Consider `O=C(CCS(=O)(=O)c1cccc2nonc12)N1CCCC1`, for which the inhibition is 11.4% (inactive).

Take `CCn1c(=O)c2ccccc2n2c(SCC(=O)Nc3nccs3)nnc12`: the inhibition was 0.8% (inactive).

Take `O=C(Cc1ccccc1)NC(c1ccc(Cl)cc1)c1ccc2cccnc2c1O` (centres undefined): the inhibition was -1.99% (inactive).

`CC1=CC(C)(C)N2C(=O)C(=O)c3cc(OC(=O)C(C)(C)C)cc1c32`: the inhibition was -9.06% (inactive).

`CC(C)NC(=O)Nc1ccc(CN2CCN(C)CC2)cc1`: the inhibition is -5.21% (inactive).

On to `NC(=O)COC(=O)/C=C/c1ccc(I)o1`, for which the inhibition was 52.1% (active).

Take `CCOCCOC(=O)C1=C(C)NC(=O)NC1c1ccccc1` (centres undefined): the inhibition was 2.55% (inactive).

Turning to `CCN(Cc1ccccc1)Cc1cc(OC)c(OC)c(OC)c1`, the inhibition was 5.59% (inactive).

On to `Cc1ccc(C)c(NC(=S)N(Cc2ccccc2C)CC2CCC(C(=O)O)CC2)c1` (centres undefined), for which the inhibition is 13.3% (inactive).

For the compound `Cc1cccc(NC(=O)CNCCN2CCCCC2)c1C`, the inhibition is 62.5% (active).

With `CCOC(=O)c1c(NC(=O)c2ccc(OC)cc2OC)sc(C(C)=O)c1C`, the inhibition was 7.53% (inactive).

As to `N#C/C(=C(/O)c1cc(-c2ccccc2)nc2ccccc12)c1nc2ccccc2[nH]1`, the inhibition is -0.49% (inactive).

In the case of `COc1ccc(CN2CCC(C(=O)N3CCN(Cc4ccccc4)CC3)CC2)cc1`, the inhibition is 52% (active).

As to `Cn1ccnc1SCc1cc(=O)c(OC(=O)c2ccccc2I)co1`, the inhibition is -3.29% (inactive).

For `Cc1nnc(SCC(=O)Nc2ccc(Cc3ccc(NC(=O)CSc4nnc(C)s4)c(C(=O)O)c3)cc2C(=O)O)s1`, the inhibition was 10.6% (inactive).

For the compound `Cc1cc(C)n2c(SCc3nc4sc(C)c(C)c4c(=O)[nH]3)nnc2n1`, the inhibition is 7.98% (inactive).

On to `CC(=O)NC1(c2ccccc2)CCN(C(=O)N(c2ccccc2)c2ccccc2)CC1`, for which the inhibition was -5.46% (inactive).

Turning to `O=C1NC(c2cccs2)C(C(=O)c2cccnc2)C(O)(C(F)(F)F)N1` (centres undefined), the inhibition is -3.66% (inactive).

As for `O=C(CN1CCN(C(=O)c2cccs2)CC1)c1cccs1`, the inhibition is -1.86% (inactive).

For `CCOc1ccc(-c2ncnn2-c2sc3c(c2C#N)CCCC3)cc1`, the inhibition was -3.27% (inactive).

For `Clc1ccc(Cl)c(N2Cc3cc4c(cc3C2)CN(c2cc(Cl)ccc2Cl)C4)c1`, the inhibition is 4.43% (inactive).

As to `CC1CCN(C(=O)CSc2nc3c(c(=O)n2CCc2ccccc2)SCC3)CC1`, the inhibition is -10.8% (inactive).

Consider `COc1cccc(OC)c1C(=O)NNC(=O)c1cccc(C)c1O`, for which the inhibition is -15.2% (inactive).

As for `N#C/C(=C/c1ccc(-c2ccc3c(c2)C(=O)NC3=O)o1)C(=O)O`, the inhibition is 54.7% (active).

For the compound `O=C(Nc1cccs1)N1CCC(Cn2c(COc3ccccc3)nc3ccccc32)CC1`, the inhibition was 12.3% (inactive).

With `O=C(N/N=C\c1ccc(Cl)cc1Cl)c1ccccc1O`, the inhibition was 9.14% (inactive).

Take `CCOC(=O)c1ccc(Nc2ncnc3c2cnn3-c2ccccc2)cc1`: the inhibition was 15.3% (inactive).

For the compound `COc1cc(/C=N/NC(=O)c2cccnc2)ccc1Oc1ccc([N+](=O)[O-])cc1[N+](=O)[O-]`, the inhibition is 12.4% (inactive).

Consider `O=C(NCCc1ccccc1)c1ccc(Cn2c(=S)[nH]c3cc4c(cc3c2=O)OCO4)cc1`, for which the inhibition is 13.8% (inactive).

Take `CCN(CCCNC(=O)Cn1c(=O)[nH]c2ccccc2c1=O)c1cccc(C)c1`: the inhibition was -6.52% (inactive).

In the case of `O=C(CSc1ncnc2ccccc12)Nc1nc2ccccc2s1`, the inhibition was 4.66% (inactive).

On to `CCN1CCN(CC(=O)Nc2ccc(N(CC)CC)cc2C)CC1`, for which the inhibition was 70.1% (active).

As for `COc1ccc(CN2CCCC(C(=O)N3CCCCC3)C2)cc1` (centres undefined), the inhibition was 57.8% (active).

Take `O=C(C1CCN(c2nc3ccccc3n3cccc23)CC1)N1CCN(c2ccccn2)CC1`: the inhibition was 10.7% (inactive).

Regarding `CC(C)[C@@H](CO)Nc1ccc2ncc(-c3ccccc3F)n2n1`, the inhibition was -14.3% (inactive).

`O=C(CNC1CCCC1)Nc1ccc(N2CCCC2)cc1`: the inhibition was 6.86% (inactive).

Turning to `O=c1c2ccccc2[nH]c(=S)n1NS(=O)(=O)c1ccccc1`, the inhibition is 0.19% (inactive).

With `COc1cc(C2N=C(c3ccccc3)C(C)(C)N2O)ccc1O` (centres undefined), the inhibition is 2.87% (inactive).

Consider `O=C(Nc1ccc2c(c1)OCO2)C(c1ccccc1)N1CCC(Cc2ccccc2)CC1` (centres undefined), for which the inhibition was -8.34% (inactive).

For the compound `COc1cc(NC(C)C(=O)Nc2ccc(C(C)=O)cc2)cc(OC)c1` (centres undefined), the inhibition is 0.12% (inactive).

On to `CCOC(=O)C1C(=O)C=C(c2ccc(F)cc2)CC1c1cccs1` (centres undefined), for which the inhibition was -5.44% (inactive).

Regarding `O=C(CN1CCN(CC(=O)c2ccco2)CC1)Nc1ccc(Cl)c(Cl)c1`, the inhibition is 65.2% (active).

With `CCOC(=O)c1c(NC(=O)COc2ccc(C)cc2Br)sc2c1CCC(C)C2` (centres undefined), the inhibition was 14.2% (inactive).

For `c1ccc(CCc2nnc3n2CCN(Cc2cccnc2)CC3)cc1`, the inhibition is 4.85% (inactive).

For `Cc1nc2sccn2c1CN1CCC(C2(Cc3ccccc3)NC(=O)NC2=O)CC1` (centres undefined), the inhibition is -18.4% (inactive).

Regarding `COc1cc(C(=O)N/C(=C/c2ccc3c(c2)OCO3)C(=O)NCC(=O)O)cc(OC)c1OC`, the inhibition was -4.22% (inactive).

In the case of `C=CCNC(=O)c1cc2cc(Cl)ccc2oc1=O`, the inhibition is 12.4% (inactive).

`CCN1CCN(S(=O)(=O)c2ccc(Br)c(OC)c2)CC1`: the inhibition is -5.44% (inactive).

On to `COCCN(C(=O)CN1C(=O)c2ccccc2C1=O)C1(C(=O)Nc2ccccc2)CCCC1`, for which the inhibition was 11.4% (inactive).

Turning to `O=C(CSc1ccc2nc(-c3ccccc3)cn2n1)Nc1cccc2ccccc12`, the inhibition was -15.1% (inactive).

As for `CCN(CC)CCN1COc2c(cc(Cl)c3cccnc23)C1`, the inhibition is 102% (active).

Regarding `COc1ccc(C(=O)NCCN2CCN(c3nc4c(C)c(C)ccc4s3)CC2)cc1`, the inhibition was 61.8% (active).

Take `Cc1ccc(CNC(=O)Cn2ncc3c2-c2ccccc2OC3)cc1`: the inhibition is 4.23% (inactive).

In the case of `CN1CCN(CCOCCOc2ccccc2Cl)CC1`, the inhibition was 53.8% (active).

With `CN(CCC(=O)Nc1cccc(F)c1)Cc1ccccc1`, the inhibition is -7.29% (inactive).

Take `c1cc2c(cc1CN1CCN(C3CCCC3)CC1)OCO2`: the inhibition is 62.8% (active).

`COc1ccc(OC(=O)c2cccc(C(=O)OC(C)C)n2)cc1`: the inhibition is 7.42% (inactive).

With `COc1cc(CN2CCN(CCO)CC2)c([N+](=O)[O-])cc1OC`, the inhibition is 13.5% (inactive).

As to `C=CCN(CC=C)CCCOc1ccc([N+](=O)[O-])c(C)c1`, the inhibition is 22.8% (inactive).

With `C/C(=N\N=C1\NC(=O)CC(C(=O)Nc2cccc(C(=O)O)c2)S1)c1ccccc1` (centres undefined), the inhibition is 7.7% (inactive).

For `Oc1c(CN2CCN(c3cccc(Cl)c3)CC2)cc(Br)c2cccnc12`, the inhibition was -1.04% (inactive).

With `Cc1cccc(OCc2nc(C#N)c(NCCCN(C)C)o2)c1`, the inhibition is -13.4% (inactive).

On to `CS(=O)(=O)N1CCN(Cc2cccc(Cl)c2)CC1`, for which the inhibition is 70.2% (active).

On to `O=C(COC(=O)c1ccco1)Nc1ccc(Cl)c(Cl)c1`, for which the inhibition was -6.47% (inactive).

With `COc1ccc(/C=N/N2CCN(C)CC2)cc1OCc1ccccc1`, the inhibition was 21.7% (inactive).

For the compound `Cc1ccc(C2=NN3C(=N)/C(=C/c4ccco4)C(=O)N=C3S2)cc1`, the inhibition is -3.9% (inactive).

With `CCCNC(=O)Cc1ccc(-n2c(=O)c3ccccc3n(CC(=O)NC3CCCCC3)c2=O)cc1`, the inhibition was -13.8% (inactive).

On to `CC1CCN(S(=O)(=O)c2ccc(Cl)c(C(=O)Nc3ccccc3[N+](=O)[O-])c2)CC1`, for which the inhibition is 51% (active).

For `O=C1C(=O)N(Cc2cccnc2)C(c2cccnc2)/C1=C(/O)c1ccccc1` (centres undefined), the inhibition is 5.16% (inactive).

For `COc1ccccc1CN1CCN(S(=O)(=O)c2ccc([N+](=O)[O-])cc2)CC1`, the inhibition was 39.9% (inactive).

Regarding `Cc1c(C(=O)Nc2cccc(C(F)(F)F)c2)sc2ncn(C)c(=O)c12`, the inhibition is -1.25% (inactive).

For `COc1ccc(C2C(C(C)=O)=C(C)N=C3SCC(=O)N32)c(OC)c1` (centres undefined), the inhibition is 63.8% (active).

`Oc1cccc(/C=N/Nc2ccc(Cl)nn2)c1O`: the inhibition is 89.8% (active).

With `O=C(Nc1nc2ccccc2s1)C(Cc1ccccc1)N1C(=O)c2ccccc2C1=O` (centres undefined), the inhibition is -3.65% (inactive).

Take `CN(CC(=O)Nc1ccccc1F)CC(=O)Nc1ccccc1Br`: the inhibition was -2.33% (inactive).

For the compound `Clc1c(OCCCNCCN2CCOCC2)ccc2ccccc12`, the inhibition is 26% (inactive).

Consider `CCCn1c(SCC(=O)NC2CCCCC2C)nnc1-c1cccnc1` (centres undefined), for which the inhibition was 0.55% (inactive).

For the origin of these results see PubChem BioAssay AID1259374 (The Scripps Research Institute Molecular Screening Center, 2018).
